# Compound activity as filed in PubChem BioAssay.
# This is a sample that favours compounds with a hit; in the whole collection about 19% have one here.
# uPA surface inh = cell surface uPA generation inhibition; cell surface uPA generation assay, qHTS; Potency, µM (series often up to 38.3 µM), actives largely listed as inhibitors; hit rate 0.31% among 330,000; AID 540303; active = well fitted inhibition curve with a large enough effect; inconclusive = small, poorly fitted or top-dose-only effect; inactive = no such curve, though single readings can be large or run the other way; tested in mouse RAW 264.7 cells; also: nearly all actives have a fitted effect of over 55% in size
# TDP1 cell noCPT = qHTS for Inhibitors of human tyrosyl-DNA phosphodiesterase 1 (TDP1): qHTS in cells in absence of CPT | Potency, µM (top dose mostly 46.2 µM), most hits filed as inhibitors | DT40 Tdp1-/- hTDP1 cells, no CPT, ATP luminescence, 48 h | hit rate 15% among 420,000; also: nearly all actives have a fitted effect of over 55% in size
#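 No-CPT arm: Tdp1-/-;hTDP1 DT40 cells (400/well) plus compounds, incubated ≥48 hr at 37 °C. Readout CellTiter-Glo luminescence.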
# IL1B secr inh = blocks inflammasome-driven IL-1 beta release; THP-1 LPS/ATP IL-1B secretion, AlphaLISA, 16 h; hits give low values; activity change, % at 57.5 µM; hit rate 4.7% among 360,000; AID 743279; in the data active = activity change below about -50%; inconclusive = mostly about -30% to -49%
#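 Secreted IL-1B measured by AlphaLISA bead assay after 16 h compound exposure of THP-1 cells; compounds (final up to 57.5 uM) added 1 h before LPS (250 ng/mL) and ATP (1.25 mM) stimulation; lower signal means less secretion.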
# HT1080 IDH1KD tx = toxicity to HT-1080 IDH1 knockdown cells (counter line) | hit rate 2% among 360,000 | Potency, µM (series often up to 46.1 µM), most hits filed as cytotoxic | HT-1080 IDH1 knockdown viability, ATP luminescence, 48 h
#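 Assay cells: HT-1080 with IDH1 knockdown, 750 per well, RPMI/5% FBS. Exposure: 48 h at 37 °C following 2 h pre-incubation. Read: CellTiter-Glo luminescence; fitted concentration-response, curve class assigned.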
# HT1080NT lethal = kills 2HG-producing HT-1080-NT fibrosarcoma cells | HT-1080-NT fibrosarcoma viability, CellTiter-Glo ATP luminescence, 48 h | Potency, µM (series often up to 46.1 µM), hits mostly cytotoxic | hit rate 1.6% among 360,000;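 also: NT is the 2HG producing partner of a matched IDH1 knockdown line; nearly all actives have a fitted effect of over 55% in size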
#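 HT-1080-NT; 750 cells/well; 5% FBS RPMI; 48 h compound, 37 degrees C; CellTiter-Glo luminescence; curve fitting and curve-class assignment.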
# TDP1 cell CPT = growth inhibition of DT40 Tdp1-/-;hTDP1 cells with camptothecin (screen for TDP1 inhibitors) | chicken DT40 Tdp1-/-;hTDP1 cells + 20 nM CPT, ATP luminescence, 48 h | Potency, µM (titrated, usually from 46.2 µM), most hits filed as inhibitors | hit rate 12% among 420,000 | AID 686979; also: nearly all actives have a fitted effect of over 55% in size
#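 Cell growth measured by CellTiter-Glo luminescence after a minimum 48 h, 37 C compound exposure with 20 nM CPT in Tdp1-knockout DT40 cells stably expressing hTDP1, seeded 400/well; qHTS titration format.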
# Numbers stand for hits; 0 = inactive; ? = inconclusive; - = no result given; ! = a repeat was not active; [ ] = dose if it differs, or a comment. Unless noted, calls follow the shape of the dose curve; as a rule, active = well fitted curve in the direction sought with a large enough effect; inconclusive = small, poorly fitted or top-dose-only effect, or another doubt; inactive = no such curve, though single readings can be large; an effect the other way counts as inactive or inconclusive.
SMILES,uPA surface inh,TDP1 cell noCPT,IL1B secr inh,HT1080 IDH1KD tx,HT1080NT lethal,TDP1 cell CPT
Cc1cc(C)cc(N2C(=O)CC(Sc3nnnn3-c3ccccc3)C2=O)c1 (configuration not stated),?,5.2µM,0,2.5µM,7.1µM,2.6µM
O=S(=O)(c1ccc(Cl)cc1)N1CCN(c2nc(Nc3cc(Cl)ccc3O)nc3ccccc23)CC1,-,?,-,0,0,?
COc1cc2c(cc1OC)C1N(CC2)C(=O)CCC12C(=O)CCCC2=O (configuration not stated),-,0[9.04 µM],-,-,-,0[9.04 µM]
CCOc1cc(/C=N/NC(=O)COc2ccc(C)cc2)ccc1OC(=O)c1cccs1,0,?,?,0,0,?
CN1C(=O)c2ccccc2Sc2ccc(NC(=O)COc3ccc(F)cc3)cc21,-,7.3µM,-,-,-,16µM
c1cnc2c(OCc3cn4cccnc4n3)cccc2c1,0,29µM,0,0,0,0
Cc1ccc(N(C(=O)c2ccccn2)C2(C(=O)NC3CCCC3)CCCCC2)cc1,0,1.6µM,0,0,0,0.52µM
Cc1ccc(CN2C(=O)c3ccccc3Sc3ccc(C(=O)NC4CCCCC4)cc32)cc1,-,0,-,-,-,0
O=C1NC2c3c(I)sc(I)c3C(=O)C2O1 (configuration not stated),0,7.3µM,-56,?,?,6.5µM
Cc1cc(C(=O)C(=O)N(C)C)c(C)n1-c1ccc([N+](=O)[O-])cc1,-,0,0,0,0[9.24 µM],0
COc1ccc(CC(=O)Nc2cccc(S(=O)(=O)N3CCCCCC3)c2)cc1OC,0,7.31µM,0,0,0,6.51µM
CC(=O)OCCCNc1cc(SCc2ccco2)c2nonc2c1[N+](=O)[O-],0,?,-103,0,0,21µM
CCN(Cc1ccncc1)C(=O)c1cc(COc2c(F)cccc2F)on1,0,0,0,0,0,?
CNc1oc(-c2ccc(COc3ccc(C)cc3)o2)nc1C#N,-,0,-,-,-,0
CCN(CC(=O)Nc1c(F)cccc1F)C(=O)CCNS(=O)(=O)c1ccccc1C(F)(F)F,0,0,0,0,0,0
CCN(C(=O)CSc1ncc2c(n1)-c1cc(Cl)ccc1N(Cc1ccccc1)S2(=O)=O)c1cccc(C)c1,-,16µM,-,-,-,?
O=C(NCC(c1ccco1)N1CCc2ccccc21)c1c(F)cccc1F (configuration not stated),0,0,0,0,0,?
COc1cc(/C=C2\C(=O)N(C)C(=S)N2C)ccc1O,0,0,0,0,0,0
CCOC(=O)c1c(NC(C)=O)sc2c(OCC(O)CNC(C)(C)C)c(Br)ccc12 (configuration not stated),0,10.3µM,-71.9,0,?,?
CC(OC(=O)Cc1n[nH]c(=O)c2ccccc12)C(=O)Nc1cc(Cl)cc(Cl)c1 (configuration not stated),0,23.1µM,0,0,0,?
COc1ccc(/C(C)=N/OCC(=O)N=Nc2c(O)[nH]c3ccc(Br)cc23)cc1,0,18.4µM,0,?,0,?
Cc1ccc(CNC(=O)C2CCN(S(=O)(=O)c3ccc4[nH]c(=O)ccc4c3)CC2)cc1,-,0,-,-,-,0
Cc1ccc2c(c1)c(N=O)c(O)n2Cc1ccc(Cl)cc1,0,0,-73.5,0,0,0
CC(C)OCCCNC(=O)C(NC(=O)c1ccc(Cl)cc1)C(C)C (configuration not stated),0,0,0,0,0,0
O=C(C[n+]1cccc(CNC(=O)c2ccc(OC(F)F)cc2)c1)Nc1cccc(C(F)(F)F)c1,0,?,-71,0,0,0
SMILES,uPA surface inh,TDP1 cell noCPT,IL1B secr inh,HT1080 IDH1KD tx,HT1080NT lethal,TDP1 cell CPT
COc1ccccc1Nc1nn2c(=O)c3ccc(C(=O)N4CCCC(C)C4)cc3nc2s1 (configuration not stated),0,23.1µM,0,0,0,11.6µM
O=C(CN1CCOCC1)NNC(=O)c1ccc([N+](=O)[O-])cc1,0,0,0,0,0,0
CCOc1cc(CNc2ccc3c(c2)CCC3)ccc1O,0,23µM,0,0,0,?
O=C(CNC(=O)N1CC(=O)Nc2ccccc21)Nc1ccc(Cl)cc1Cl,-,0,0,0,0,0
O=C(NNS(=O)(=O)c1ccc(Cl)cc1)c1cccc(S(=O)(=O)N2CCOCC2)c1,0,0,0,0,0,0
COc1cccc(CNC(=O)c2ccc(CS(=O)Cc3ccccc3Cl)o2)c1 (configuration not stated),-,?,0,0,0,?
COc1cc(-c2nc3nc[nH]n3c2Nc2ccc(C(C)C)cc2)ccc1O,-,7.3µM,-,-,-,23µM
COc1ccc(-c2c(=O)n(OCc3nc4ccccc4[nH]3)c3ccccc3[n+]2[O-])cc1,0,?,0,0,0,0
CN(C)CCN(C(=O)/C=C/c1cccs1)c1nc2ccc(F)cc2s1,0,18µM,-66,?,?,21µM
CCOc1ccc(/C=N/OCC(=O)NCc2ccc3c(c2)OCO3)cc1OC,0,?,0,0,0,?
CCOc1cc(/C=N/O)ccc1OCC(=O)Nc1cccc(C)c1,0,?,0,0,0,?
Cc1cccc(/C=C/c2cccs2)n1,-,0.631µM,-,-,-,1.12µM
COc1ccc2c(c1)OC[C@H]1[C@H]2N2C(=O)c3ccccc3NC(=O)[C@@]2(C)[C@H]1c1ccccc1,?,?,-78.5,?,?,?
CC(C)(C)n1nnnc1C(c1cccc(C#N)c1)N1CCN2CCCC2C1 (configuration not stated),0,0,0,0,0,0
COc1cccc(/C=N/n2c(N)c(S(=O)(=O)c3cccs3)c3nc4ccccc4nc32)c1OC,-,5.8µM,0,0,0,7.3µM
CCCC(C(=O)NC1=NCCS1)c1ccccc1 (configuration not stated),0,0,0,0,0,0
CCOC(=O)[C@]12CCC=C1N(Cc1ccccc1)C(=O)[C@H](CC(=O)NCCCCc1ccccc1)C2,-,20.6µM,?,?,?,?
CC1(C(=O)NCc2cccs2)Cc2c(-c3ccccc3)ccnc2O1 (configuration not stated),-,6.51µM,0,?,?,5.8µM
Cc1ccc(/C=C2\SC(=S)N(CCC(=O)NNC(=O)c3cccnc3)C2=O)cc1,0,9.2µM,0,0,0,16µM
O=C(CCN1C(=O)/C(=C/c2cccs2)SC1=S)Nc1cccc(O)c1,0,?,-82,0,0,0
CC[C@]12c3[nH]c4cc(-c5ccco5)ccc4c3CCN1C(=O)[C@@H](CC(=O)NCc1ccco1)C[C@@H]2C(=O)N1CCN(C(=O)c2ccco2)CC1,0,?,0,0,0,?
CCCCn1c(/N=C/c2ccccc2NS(=O)(=O)c2ccc(C)cc2)nc2ccccc21,0,23µM,0,0,0,?
Cc1ccc(C)c(CNc2ccc(S(=O)(=O)N3CCCCC3)cc2)c1,2.5µM,21µM,0,0,0,15µM
